# Source: PubChem BioAssay
# Assay: compound effects on lung adenocarcinoma cell viability – A549, calcein-AM fluorescence, 48 h, basal, profiling panel (AID 1162)
# Settings: higher = more signal
# Note: test concentration not given here.
row,SMILES,z-score
1,NC(=O)NCC#Cc1ccc2c(c1)[C@]1(C(=O)N2)[C@H](c2ccc(OCCO)cc2)N2[C@H](c3ccccc3)[C@H](c3ccccc3)OC(=O)[C@H]2[C@@H]1C(=O)N1CCCCCCC1,-0.702
2,O=C1C[C@@](C(=O)O)(c2ccc([N+](=O)[O-])cc2)[C@@H](c2ccc(CO)cc2)N1CC12CC3CC(CC(C3)C1)C2,0.0051
3,O=C1C[C@@](C(=O)NCc2ccccc2)(c2ccc([N+](=O)[O-])cc2)[C@@H](c2ccc(CO)cc2I)N1C1CCCCC1,1.14
4,COc1cccc(C[C@H]2C[C@@H](CO[Si](C(C)C)(C(C)C)C(C)C)N3C(=O)[C@]4(C(C)=O)O[C@]23[C@H]2C(=O)N(C)C(=O)[C@H]24)c1,-2.16
5,COCC(=C=CC[C@@H](O)c1ccccc1OCCO)C[C@@H](O)COCc1ccccc1,1.94
6,COC(=O)C(CC#Cc1ccc2c(c1)[C@]1(C(=O)N2)[C@H](C(=O)N2CCc3cc(OC)c(OC)cc3C2)[C@H]2C(=O)O[C@H](c3ccccc3)[C@H](c3ccccc3)N2[C@@H]1c1ccc(O)cc1)C(=O)OC,-0.703
7,CN1C(=O)C2C=CC(C(O)COCc3ccccc3)N(Nc3ccccc3)C2C1=O (stereo not drawn),-0.115
8,Cc1ccccc1C(O)C1C=CC2C(=O)N(Cc3ccccc3)C(=O)C2N1n1cnnc1 (stereo not drawn),-1.2

# Assay: compound effects on differentiated 3T3-L1 adipocyte viability – cell-based, 3T3-L1 adipocytes, calcein-AM fluorescence, 48 h, basal, profiling panel (AID 1163)
# Settings: 3T3-L1 adipocytes viability, higher = more signal
row,SMILES,z-score
1,Cc1cc(C)c(C(O)C2C=CC3C(=O)N(c4ccccc4)C(=O)C3N2Nc2ccccc2)c(C)c1 (stereo not drawn),-1.35
2,O=C1O[C@H](c2ccccc2)[C@H](c2ccccc2)N2[C@H]1[C@@H](C(=O)N1CCN(c3ncccn3)CC1)[C@]1(C(=O)Nc3ccc(C#CCCO)cc31)[C@H]2c1ccc(OCCO)cc1,0.404
3,O=C1CSC(c2cccc([N+](=O)[O-])c2)N1c1ccccc1 (stereo not drawn),-0.23
4,COC(=O)C(CC#Cc1ccc2c(c1)[C@]1(C(=O)N2)[C@H](c2ccc(O)cc2)N2[C@H](c3ccccc3)[C@H](c3ccccc3)OC(=O)[C@H]2[C@@H]1C(=O)O)C(=O)OC,-0.987
5,COCCCNC(=O)[C@@]1(Cc2ccccc2I)c2ccccc2C(=O)N(Cc2ccccc2Cl)[C@H]1c1ccc(CO)cc1,0.39
6,COC(=O)[C@]1(Cc2ccccc2CN=[N+]=[N-])N=C(c2ccc(OCCCO)cc2)O[C@@H]1c1ccccc1,0.371
7,CN(C)CCCCCCNC(=O)[C@@H]1C[C@@H]2C(=O)NCC(=O)N2[C@@H]1c1ccc(O)cc1,0.5
8,COC(=O)c1ccc(OC)c(/C=C\CC(CCc2ccccc2)OC(=O)c2ccncc2)c1 (stereo not drawn),0.115
9,CCOC(=O)C[C@H]1[C@H](OC(=O)Cc2ccc3c(c2)OCO3)[C@@H](NC(=O)c2ccccc2)c2cc(OCCCO)ccc2N1C(=O)c1ccc2ccccc2n1,1.08
10,CCCNC(=O)[C@@]1(Sc2ccc(C)cc2)CC(=O)N(Cc2ccccc2)[C@@H]1c1ccc(CO)cc1I,-0.525
11,CC1(C)[C@@H]2CC(C(O)C3C=CC4C(=O)N(c5ccccc5)C(=O)C4N3Nc3ccccc3F)=C[C@@H]1C2 (stereo partly drawn),-0.297
12,COc1ccc(C#Cc2ccc3c(c2)[C@]2(C(=O)N3)[C@H](C(N)=O)[C@H]3C(=O)O[C@H](c4ccccc4)[C@H](c4ccccc4)N3[C@@H]2c2ccc(O)cc2)cc1,0.13
13,COc1ccc([Si](C)(C)[C@@H]2[C@@H](CCO)O[C@]3(C(=O)N(Cc4ccc(N5C(=O)c6ccccc6Oc6ccccc65)cc4)c4ccccc43)[C@H]2C)cc1,-0.703
14,NC(=O)NCC#Cc1ccc2c(c1)[C@]1(C(=O)N2)[C@H](c2ccc(O)cc2)N2[C@H](c3ccccc3)[C@H](c3ccccc3)OC(=O)[C@H]2[C@@H]1C(=O)NC[C@H](O)c1ccccc1,0.192
15,CO[C@H]1O[C@H](CO)[C@@H](OC(=O)c2ccc(Br)cc2)[C@@H]2OC(=O)[C@H](Cc3cccc(Br)c3)C/C=C/C[C@@H](Cc3cccc(Br)c3)C(=O)O[C@@H]12,1.09
16,CO[C@H]1O[C@H](CO)[C@@H](OC(=O)Nc2cccc(F)c2)[C@H](OC(=O)Nc2ccc3c(c2)OCO3)[C@H]1OC(=O)Nc1ccc2c(c1)OCO2,0.424
17,CC(C)C[C@H]1NC(=O)[C@H](C)NC(=O)[C@@]23C(=O)N[C@@H](Cc4ccccc4)C2[C@H](C)[C@@]2(C)O[C@H]2C3/C=C/C/C=C\CNC1=O (stereo partly drawn),0.392
18,Cc1ccc(C(C)CC(O)C2C=CC3C(=O)N(Cc4ccccc4)C(=O)C3N2n2cnnc2)o1 (stereo not drawn),-0.126

row,SMILES,z-score
1,COCCCNC(=O)[C@@]1(Cc2ccccc2)COC(c2ccc(OCCCO)cc2)=N1,-0.598
2,O=C1c2ccccc2[C@](Cc2ccccc2I)(C(=O)NC2CC2)[C@H](c2ccc(CO)cc2)N1Cc1ccccc1Cl,-0.103
3,CCOC(=O)C[C@H]1[C@H](OC(=O)Cc2ccc3c(c2)OCO3)[C@@H](NC(=O)c2ccccc2)c2cc(OCCCO)ccc2N1C(=O)c1ccccc1,0.232
4,CCOC(=O)C1=CC[C@@H](c2ccc(N(CC)CC)cc2)N(S(=O)(=O)c2ccc(C)cc2)[C@H]1c1ccc([N+](=O)[O-])cc1,-1.19
5,COC(=O)C(CC#Cc1ccc2c(c1)[C@]1(C(=O)N2)[C@H](C(=O)N2CCc3cc(OC)c(OC)cc3C2)[C@H]2C(=O)O[C@H](c3ccccc3)[C@H](c3ccccc3)N2[C@@H]1c1ccc(OCCO)cc1)C(=O)OC,-0.204
6,CC(C)N1C(=O)c2ccccc2[C@](C)(C(=O)O)[C@@H]1c1ccc(CO)cc1,0.0073
7,C=CCC(OC(C)=O)[C@@H]1[C@@H](N(Cc2ccc(-c3ccccc3)cc2)C(=O)c2cccc3ccccc23)c2cc(OCCCO)ccc2N1C(=O)c1ccc2ccccc2n1 (stereo partly drawn),0.522
8,[N-]=[N+]=Nc1ccccc1[C@H]1OC(c2ccc(OCCCO)cc2)=N[C@@]1(Cc1ccccc1)C(=O)NCc1ccccc1,0.491
9,COCCCNC(=O)[C@]1(CCS(=O)(=O)c2ccccc2)N=C(c2ccc(OCCCO)cc2)O[C@@H]1c1ccccc1,0.151
10,NC(=O)NCC#Cc1ccc2c(c1)[C@]1(C(=O)N2)[C@H](c2ccc(OCCO)cc2)N2[C@H](c3ccccc3)[C@H](c3ccccc3)OC(=O)[C@H]2[C@@H]1C(=O)N1CCCCCCC1,-0.467
11,O=C1C[C@@](C(=O)O)(c2ccc([N+](=O)[O-])cc2)[C@@H](c2ccc(CO)cc2)N1CC12CC3CC(CC(C3)C1)C2,0.0068
12,O=C1C[C@@](C(=O)NCc2ccccc2)(c2ccc([N+](=O)[O-])cc2)[C@@H](c2ccc(CO)cc2I)N1C1CCCCC1,0.317
13,COc1cccc(C[C@H]2C[C@@H](CO[Si](C(C)C)(C(C)C)C(C)C)N3C(=O)[C@]4(C(C)=O)O[C@]23[C@H]2C(=O)N(C)C(=O)[C@H]24)c1,-0.206
14,COCC(=C=CC[C@@H](O)c1ccccc1OCCO)C[C@@H](O)COCc1ccccc1,1.04
15,COC(=O)C(CC#Cc1ccc2c(c1)[C@]1(C(=O)N2)[C@H](C(=O)N2CCc3cc(OC)c(OC)cc3C2)[C@H]2C(=O)O[C@H](c3ccccc3)[C@H](c3ccccc3)N2[C@@H]1c1ccc(O)cc1)C(=O)OC,1.08
16,CN1C(=O)C2C=CC(C(O)COCc3ccccc3)N(Nc3ccccc3)C2C1=O (stereo not drawn),-1.24
17,Cc1ccccc1C(O)C1C=CC2C(=O)N(Cc3ccccc3)C(=O)C2N1n1cnnc1 (stereo not drawn),0.194
